Compounds without any hit were thinned out: in the full panel of roughly 83,000, 20% have a hit.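 48-hour exposure, single concentration, 96-well plates; percent growth endpoint where 0 means no net growth. Active: below 10.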 Active and inactive are the calls of the source.
Columns and labels:
Assay in all cases: NCI-60 one-dose screen, 48 h (100 = growth as untreated, 0 = no growth, -100 = all killed)
Settings in all cases: 10 µM unless noted
[1] = system: DU-145 prostate
[2] = system: K-562 leukemia
[3] = system: MALME-3M melanoma
[4] = system: MDA-MB-231 breast
[5] = system: RXF 393 renal
[6] = system: SF-268 CNS
[7] = system: SF-295 CNS
[8] = system: SF-539 CNS
[9] = system: UACC-257 melanoma
[10] = system: M14 melanoma
[11] = system: HCT-15 colon
[12] = system: HT29 colon
[13] = system: SNB-75 CNS
[14] = system: U251 CNS
[15] = system: PC-3 prostate
[16] = system: SK-MEL-5 melanoma
[17] = system: UACC-62 melanoma
[18] = system: LOX IMVI melanoma
[19] = system: SK-MEL-28 melanoma
[20] = system: SNB-19 CNS

Measured: growth

N#Cc1c(-c2cccc(Cl)c2)cc(-c2cccc(Cl)c2)[nH]c1=O
inactive: [1] 96.5% | [2] 27.1% | [3] 69% | [4] 90.5% | [5] 82.1% | [6] 83.4% | [7] 83.7% | [8] 82.7% | [9] 90.2% | [10] 57.9% | [11] 44.9% | [12] 114% | [13] 43% | [14] 74.7% | [15] 68.7% | [16] 64.9% | [17] 45.2% | [18] 72.3% | [19] 78.5%

CC1(C)CC(=O)C2=C(C1)N(c1ccc(OC(F)(F)F)cc1)C(N)=C(C#N)C2c1ccc(Cl)cc1 (centres undefined)
inactive: [1] 91.3% | [2] 86.5% | [3] 85% | [4] 80.8% | [5] 66.7% | [6] 74.3% | [7] 81.6% | [8] 82.2% | [9] 84.1% | [10] 93.7% | [11] 97.1% | [12] 87.2% | [13] 52.6% | [14] 56.2% | [15] 76.8% | [16] 93.8% | [17] 85.5% | [18] 86% | [19] 96.2%

CCc1ccccc1-n1c(N)c(C#N)c(-c2ccc(N(C)C)cc2)c(C#N)c1=O
inactive: [1] 103% | [2] 89.3% | [3] 91% | [4] 91.3% | [5] 89.6% | [6] 95.6% | [7] 98.3% | [8] 90.2% | [9] 101% | [10] 101% | [11] 97.7% | [12] 101% | [13] 88.3% | [14] 91.1% | [15] 82.6% | [16] 86.5% | [17] 88% | [18] 92.7% | [19] 100%

C=C1C(=O)O[C@H]2[C@H]1CC/C(COC(=O)C(=O)c1c[nH]c3ccc(OC)cc13)=C\CC[C@@]1(C)O[C@@H]21
active: [1] -89.8% | [2] -7.42% | [3] -71.4% | [4] -64.8% | [5] -93.1% | [6] -53.2% | [8] -97.4% | [9] -93.9% | [10] -79.1% | [11] -49.8% | [12] -69.7% | [13] -88.4% | [14] -97.8% | [15] -70% | [16] -96.6% | [17] -76.6% | [18] -77.4% | [19] -75.3%
inactive: [7] 33.1%

Cc1cc(Cl)ccc1Nc1nc(C(F)(F)F)ccc1C(=O)N/N=C/c1ccc(N(C)C)cc1
inactive: [1] 40.3% | [2] 18.9% | [3] 22.1% | [4] 22% | [6] 31.8% | [8] 41.4% | [9] 30% | [10] 33.9% | [11] 15.9% | [12] 32.5% | [13] 65.1% | [20] 42% | [14] 16.2% | [16] 12.9% | [18] 27% | [19] 45.2%
active: [5] -4.86% | [7] -7.53% | [17] 9.47%

O=C1Nc2ccccc2/C1=C/c1cn(C(=O)c2c(Cl)cccc2Cl)c2ccccc12
inactive: [1] 59.3% | [2] 45.7% | [3] 117% | [4] 55.1% | [6] 56.6% | [7] 44.5% | [8] 67.4% | [9] 79.2% | [10] 66.2% | [11] 31% | [12] 69.7% | [13] 54.7% | [14] 35.8% | [15] 41.7% | [16] 63.1% | [17] 36.7% | [18] 48.4% | [19] 81.5%
active: [5] -4.11%

N#Cc1c(N)nc2c(C#N)c(NC(=O)c3ccccc3)nn2c1-c1ccccc1
inactive: [1] 102% | [2] 73.1% | [3] 102% | [4] 84.3% | [5] 83.5% | [6] 86.2% | [7] 90% | [8] 94.2% | [9] 105% | [10] 87.3% | [11] 81.2% | [12] 99% | [13] 83% | [14] 106% | [15] 75.7% | [16] 78.4% | [17] 91.2% | [18] 86.3% | [19] 103%

Cc1ccc(C2SCC(=O)N2Cc2ccccc2)cc1 (centres undefined)
inactive: [1] 118% | [2] 110% | [3] 93.3% | [4] 98.3% | [5] 114% | [6] 115% | [7] 95% | [8] 109% | [9] 97.7% | [10] 104% | [11] 100% | [12] 96.9% | [13] 95.1% | [14] 97.6% | [15] 92.1% | [16] 105% | [17] 91.7% | [18] 97.9% | [19] 106%

NC(N)=Nc1nc2ccccc2n2c1nc1ccccc12
inactive: [1] 33.3% | [2] 17.9% | [3] 35.6% | [4] 53.2% | [5] 35% | [6] 28.5% | [7] 24.2% | [8] 50.3% | [9] 60.3% | [10] 42.6% | [11] 25.9% | [12] 18.2% | [13] 43.7% | [14] 27.8% | [15] 48.5% | [16] 58.6% | [17] 40.7% | [18] 20.6% | [19] 82.3%

C=C(C)[C@@H]1CC[C@]2(C(=O)NC3CCCCC3)CC[C@]3(C)[C@H](CC[C@@H]4[C@@]5(C)CCCNC(C)(C)[C@@H]5CC[C@]43C)[C@@H]12
active: [2] -8.4% | [3] -6.88% | [9] -9.57% | [10] -52.3% | [11] -26.8% | [12] 2.51% | [16] 6.77% | [18] -91.8%
inactive: [1] 59% | [4] 52.7% | [5] 56.6% | [6] 78.4% | [7] 96.9% | [8] 63.4% | [13] 93.9% | [20] 84.3% | [14] 14.9% | [17] 11.7% | [19] 56.6%

C=C1C(=O)O[C@H]2[C@H]1CC/C(CNC(=O)/C=C/c1ccc(Cl)cc1Cl)=C\CC[C@@]1(C)O[C@@H]21
active: [1] -80.7% | [2] -31.2% | [3] -89.8% | [4] -42.1% | [5] -84.6% | [6] -69.7% | [8] -72.4% | [9] -51.7% | [10] -57.5% | [11] -64% | [12] -58.4% | [14] 8.28% | [15] -26.4% | [16] 3.01% | [17] -65.2% | [18] -97.2% | [19] -68.2%
inactive: [7] 39.2% | [13] 21.3%

CCSC1=NC2C(N(CC)C(=O)N2CC)N1/N=C/C=C/c1ccccc1[N+](=O)[O-] (centres undefined)
active: [1] 5.79% | [4] -1.7% | [7] 8.87% | [8] -26.3% | [10] 6.53% | [12] 3.47% | [16] -38.6%
inactive: [2] 10.4% | [3] 36.2% | [5] 41.5% | [6] 45.2% | [9] 61.1% | [11] 10.7% | [13] 23.8% | [14] 12.7% | [15] 22.9% | [17] 25.5% | [18] 14.3%

NC(=N\N=C/c1cccc([N+](=O)[O-])c1)/C(N)=N\N=C/c1cccc([N+](=O)[O-])c1
inactive: [1] 58.1% | [2] 36.1% | [3] 81.4% | [4] 93.4% | [5] 72.9% | [6] 65.9% | [7] 92.9% | [8] 89.1% | [9] 85.6% | [10] 92.8% | [11] 51.9% | [12] 99.3% | [13] 35.1% | [14] 76.6% | [15] 72.2% | [16] 58.2% | [17] 65% | [18] 82% | [19] 77.9%

O=C(NCCCNc1cc(-c2cn(-c3ccccc3)nc2-c2cccc(O)c2)ccn1)c1cccc(O)c1
inactive: [1] 78.3% | [3] 64.2% | [4] 43.5% | [5] 77.3% | [6] 63.8% | [7] 83.3% | [8] 69.5% | [9] 58.4% | [10] 52.8% | [11] 79.5% | [12] 87% | [13] 59.8% | [14] 42.3% | [15] 39.4% | [16] 43.7% | [17] 42% | [18] 54.1% | [19] 77.6%
active: [2] 7.59%

CNC(=O)NCC1OC(n2cnc3c(NC(=O)Nc4ccccc4)ncnc32)C(O[Si](C)(C)C(C)(C)C)C1CC(=O)N(C)OC (centres undefined)
active: [5] -68.2% | [7] -41.2% | [8] 0.123% | [9] 5.59% | [12] -25.5% | [13] -7.28% | [14] -15.2% | [15] -20.8% | [19] 7.73%
inactive: [1] 25.3% | [2] 16.1% | [3] 12.3% | [4] 15.2% | [6] 33.2% | [10] 34.4% | [11] 11.9% | [16] 25.9% | [17] 34.4% | [18] 18.6%

From PubChem BioAssay (NCI)
